Measurements reported in PubChem BioAssay AID1159580 (chemical genetic matrix, 2015).
Values joined by “and” are separate entries in the source; they are usually repeats but may differ in a detail not shown here. Equal values may be shown once. Out of some 5,500 compounds screened, about 2,000 (36%) were called active. Another 18% or so got no clear call; they are omitted. No stated cut-off is given here; in the data, active means normalized growth mostly below about 0.91 (no sharp cut-off); inconclusive means no clear call, values can overlap the other calls; inactive means mostly above about 0.92. The list shows a part of the results.

Test: chemical genetic growth profiling, strain panel (AID 1159580);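 further: tested at 20 µM; growth read once vehicle control cultures reached saturation at 30 °C; 1 = growth at the plate median or of vehicle wells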
Conditions: growth OD

CC(C)C1=CC2=CCC3[C@](C)(CCC[C@]3(C)C(=O)O)C2CC1 (stereo not given in full)
normalized growth (S. cerevisiae deletion strains, locus YAL013W, strain DEP1, stronger effect = lower value): 0.957 (inactive)
normalized growth (S. cerevisiae deletion strains, locus YBR021W, strain FUR4, stronger effect = lower value): 1.03 (inactive)
normalized growth (S. cerevisiae deletion strains, locus YBR229C, strain ROT2, stronger effect = lower value): 0.935 (inactive)
normalized growth (S. cerevisiae deletion strains, locus YCL029C, strain bik1, stronger effect = lower value): 0.995 (inactive)
normalized growth (S. cerevisiae deletion strains, locus YDL035C, strain GPR1, stronger effect = lower value): 0.918 (inactive)
normalized growth (S. cerevisiae deletion strains, locus YDL074C, strain BRE1, stronger effect = lower value): 0.923 (inactive)
normalized growth (S. cerevisiae deletion strains, locus YDL101C, strain DUN1, stronger effect = lower value): 0.946 (inactive)
normalized growth (S. cerevisiae deletion strains, locus YDL134C, strain PPH21, stronger effect = lower value): 0.935 (inactive)
normalized growth (S. cerevisiae deletion strains, locus YDL185W, strain tfp1, stronger effect = lower value): 0.975 (inactive)
normalized growth (S. cerevisiae deletion strains, locus YDL192W, strain arf1, stronger effect = lower value): 0.939 (inactive)
normalized growth (S. cerevisiae deletion strains, locus YDR101C, strain arx1, stronger effect = lower value): 1.05 (inactive)
normalized growth (S. cerevisiae deletion strains, locus YDR150W, strain NUM1, stronger effect = lower value): 0.981 (inactive)
normalized growth (S. cerevisiae deletion strains, locus YDR162C, strain NBP2, stronger effect = lower value): 0.724 (active)
normalized growth (S. cerevisiae deletion strains, locus YDR318W, strain mcm21, stronger effect = lower value): 0.925 (inactive)
normalized growth (S. cerevisiae deletion strains, locus YDR388W, stronger effect = lower value): 0.981 (inactive)
normalized growth (S. cerevisiae deletion strains, locus YDR502C, strain sam2, stronger effect = lower value): 0.952 (inactive)
normalized growth (S. cerevisiae deletion strains, locus YEL061C, strain CIN8, stronger effect = lower value): 0.97 (inactive)
normalized growth (S. cerevisiae deletion strains, locus YER110C, stronger effect = lower value): 0.99 (inactive)
normalized growth (S. cerevisiae deletion strains, locus YER155C, strain BEM2, stronger effect = lower value): 1.02 (inactive)
normalized growth (S. cerevisiae deletion strains, locus YER167W, strain BCK2, stronger effect = lower value): 0.994 (inactive)
normalized growth (S. cerevisiae deletion strains, locus YGL078C, strain dbp3, stronger effect = lower value): 0.978 (inactive)
normalized growth (S. cerevisiae deletion strains, locus YGL086W, strain mad1, stronger effect = lower value): 1.02 (inactive)
normalized growth (S. cerevisiae deletion strains, locus YGL248W, strain PDE1, stronger effect = lower value): 0.928 (inactive)
normalized growth (S. cerevisiae deletion strains, locus YGR135W, strain pre9, stronger effect = lower value): 0.94 (inactive)
normalized growth (S. cerevisiae deletion strains, locus YGR252W, strain gcn5, stronger effect = lower value): 0.986 (inactive)
normalized growth (S. cerevisiae deletion strains, locus YHR030C, strain SLT2, stronger effect = lower value): 0.996 (inactive) and 0.843 (active)
normalized growth (S. cerevisiae deletion strains, locus YHR079C, strain IRE1 (second series), stronger effect = lower value): 0.974 (inactive)
normalized growth (S. cerevisiae deletion strains, locus YHR079C, strain IRE1, stronger effect = lower value): 0.851 (active)
normalized growth (S. cerevisiae deletion strains, locus YHR094C, strain hxt1, stronger effect = lower value): 0.976 (inactive)
normalized growth (S. cerevisiae deletion strains, locus YHR129C, strain ARP1, stronger effect = lower value): 0.967 (inactive)
normalized growth (S. cerevisiae deletion strains, locus YHR200W, strain rpn10, stronger effect = lower value): 0.995 (inactive)
normalized growth (S. cerevisiae deletion strains, locus YIL066C, strain RNR3, stronger effect = lower value): 0.937 (inactive)
normalized growth (S. cerevisiae deletion strains, locus YIL073C, strain SPO22, stronger effect = lower value): 0.902 (inactive)
normalized growth (S. cerevisiae deletion strains, locus YIL125W, strain kgd1, stronger effect = lower value): 1 (inactive)
normalized growth (S. cerevisiae deletion strains, locus YIR030C, strain dcg1, stronger effect = lower value): 0.974 (inactive)
normalized growth (S. cerevisiae deletion strains, locus YJL095W, strain BCK1, stronger effect = lower value): 0.782 (active) and 0.89 (inactive)
normalized growth (S. cerevisiae deletion strains, locus YJL134W, strain LCB3, stronger effect = lower value): 0.977 (inactive)
normalized growth (S. cerevisiae deletion strains, locus YJL168C, strain set2, stronger effect = lower value): 0.977 (inactive)
normalized growth (S. cerevisiae deletion strains, locus YJL187C, strain SWE1 (second series), stronger effect = lower value): 0.96 (inactive)
normalized growth (S. cerevisiae deletion strains, locus YJR043C, strain POL32, stronger effect = lower value): 1.02 (inactive)
normalized growth (S. cerevisiae deletion strains, locus YJR066W, strain TOR1, stronger effect = lower value): 0.857 (inactive)
normalized growth (S. cerevisiae deletion strains, locus YKL009W, strain mrt4, stronger effect = lower value): 0.958 (inactive)
normalized growth (S. cerevisiae deletion strains, locus YKL068W, stronger effect = lower value): 0.971 (inactive)
normalized growth (S. cerevisiae deletion strains, locus YKL085W, strain MDH1 (second series), stronger effect = lower value): 0.966 (inactive)
normalized growth (S. cerevisiae deletion strains, locus YKL085W, strain MDH1, stronger effect = lower value): 0.966 (inactive)
normalized growth (S. cerevisiae deletion strains, locus YKL190W, strain CNB1, stronger effect = lower value): 0.958 (inactive)
normalized growth (S. cerevisiae deletion strains, locus YKR001C, strain vps1, stronger effect = lower value): 1.01 (inactive)
normalized growth (S. cerevisiae deletion strains, locus YLR039C, strain RIC1, stronger effect = lower value): 0.637 (active)
normalized growth (S. cerevisiae deletion strains, locus YLR058C, strain SHM2, stronger effect = lower value): 0.944 (inactive)
normalized growth (S. cerevisiae deletion strains, locus YLR102C, strain apc9, stronger effect = lower value): 0.985 (inactive)
normalized growth (S. cerevisiae deletion strains, locus YLR113W, strain HOG1, stronger effect = lower value): 0.859 (inactive)
normalized growth (S. cerevisiae deletion strains, locus YLR262C, strain YPT6, stronger effect = lower value): 0.542 (active)
normalized growth (S. cerevisiae deletion strains, locus YLR268W, strain sec22, stronger effect = lower value): 1.01 (inactive)
normalized growth (S. cerevisiae deletion strains, locus YLR330W, strain CHS5, stronger effect = lower value): 0.984 (inactive)
normalized growth (S. cerevisiae deletion strains, locus YLR342W, strain FKS1 (second series), stronger effect = lower value): 0.859 (inactive)
normalized growth (S. cerevisiae deletion strains, locus YLR371W, strain rom2, stronger effect = lower value): 0.992 (inactive)
normalized growth (S. cerevisiae deletion strains, locus YLR418C, strain cdc73, stronger effect = lower value): 0.781 (active)
normalized growth (S. cerevisiae deletion strains, locus YML016C, strain PPZ1, stronger effect = lower value): 0.966 (inactive)
normalized growth (S. cerevisiae deletion strains, locus YML032C, strain rad52, stronger effect = lower value): 0.949 (inactive)
normalized growth (S. cerevisiae deletion strains, locus YML124C, strain tub3, stronger effect = lower value): 0.979 (inactive)
normalized growth (S. cerevisiae deletion strains, locus YMR078C, strain ctf18, stronger effect = lower value): 0.974 (inactive)
normalized growth (S. cerevisiae deletion strains, locus YMR223W, strain ubp8, stronger effect = lower value): 0.923 (inactive)
normalized growth (S. cerevisiae deletion strains, locus YMR307W, strain GAS1, stronger effect = lower value): 0.502 (active)
normalized growth (S. cerevisiae deletion strains, locus YNL067W, strain RPL9B, stronger effect = lower value): 0.972 (inactive)
normalized growth (S. cerevisiae deletion strains, locus YNL153C, strain GIM3, stronger effect = lower value): 0.967 (inactive)
normalized growth (S. cerevisiae deletion strains, locus YNL183C, strain NPR1, stronger effect = lower value): 0.894 (inactive)
normalized growth (S. cerevisiae deletion strains, locus YNL233W, strain BNI4, stronger effect = lower value): 0.987 (inactive)
normalized growth (S. cerevisiae deletion strains, locus YNL250W, strain rad50, stronger effect = lower value): 0.963 (inactive)
normalized growth (S. cerevisiae deletion strains, locus YNL271C, strain bni1, stronger effect = lower value): 0.963 (inactive)
normalized growth (S. cerevisiae deletion strains, locus YNL298W, strain CLA4, stronger effect = lower value): 0.995 (inactive)
normalized growth (S. cerevisiae deletion strains, locus YNL307C, strain MCK1, stronger effect = lower value): 0.945 (inactive)
normalized growth (S. cerevisiae deletion strains, locus YNR052C, strain pop2, stronger effect = lower value): 0.95 (inactive)
normalized growth (S. cerevisiae deletion strains, locus YOL006C, strain TOP1, stronger effect = lower value): 0.937 (inactive)
normalized growth (S. cerevisiae deletion strains, locus YOL012C, strain htz1): 1.21 (inactive)
normalized growth (S. cerevisiae deletion strains, locus YOL147C, strain pex11, stronger effect = lower value): 0.987 (inactive)
normalized growth (S. cerevisiae deletion strains, locus YOR061W, strain CKA2, stronger effect = lower value): 0.921 (inactive)
normalized growth (S. cerevisiae deletion strains, locus YOR069W, strain VPS5, stronger effect = lower value): 0.972 (inactive)
normalized growth (S. cerevisiae deletion strains, locus YOR136W, strain idh2, stronger effect = lower value): 0.999 (inactive)
normalized growth (S. cerevisiae deletion strains, locus YOR144C, strain elg1, stronger effect = lower value): 0.982 (inactive)
normalized growth (S. cerevisiae deletion strains, locus YOR184W, strain ser1, stronger effect = lower value): 0.801 (active)
normalized growth (S. cerevisiae deletion strains, locus YOR231W, strain MKK1, stronger effect = lower value): 0.859 (active)
normalized growth (S. cerevisiae deletion strains, locus YOR316C, strain cot1, stronger effect = lower value): 0.979 (inactive)
normalized growth (S. cerevisiae deletion strains, locus YPL241C, strain CIN2, stronger effect = lower value): 0.967 (inactive)
normalized growth (S. cerevisiae deletion strains, locus YPL256C, strain CLN2, stronger effect = lower value): 0.824 (active)
normalized growth (S. cerevisiae deletion strains, locus YPR119W, strain clb2, stronger effect = lower value): 0.977 (inactive)
normalized growth (S. cerevisiae deletion strains, locus YPR141C, strain kar3, stronger effect = lower value): 0.958 (inactive)
normalized growth (S. cerevisiae deletion strains, locus YPR163C, strain tif3, stronger effect = lower value): 0.976 (inactive)
normalized growth (S. cerevisiae deletion strains, locus YPR167C, strain met16, stronger effect = lower value): 0.98 (inactive)
normalized growth (S. cerevisiae deletion strains, strain wtn01, stronger effect = lower value): 1.06 (inactive)
normalized growth (S. cerevisiae strains, strain wild type, stronger effect = lower value): 0.962 (inactive)
